Among all 63,000 compounds or so, about 1,100 (1.7%) were called active. The sample as a whole holds a higher share of actives than the screen did. Entries with a potency or affinity are not part of this list. Unmarked numbers belong to inactive results.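 How the source made its calls: active means compounds whose percent cytotoxicity in the single-dose primary screen, scaled between solvent and toxic-drug controls, exceeds 50; inactive means the rest.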
Assay: cytotoxicity in KRAS-transformed pancreatic duct cells, primary screen, cell-based, fluorescence, HTS (AID 431);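 further: 0% = DMSO solvent wells and 100% = doxorubicin-treated wells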
Settings: HPDE-C7K KRASV12 cells, Alamar Blue viability, 48 h; at 10 µM; hits give high values

Structure (SMILES) | cytotoxicity
CCn1c(SCC(=O)N2CCc3ccccc32)nnc1-c1ccncc1 | -9.5%
COc1cccc(-c2nc(NCC3CCCO3)c3ccccc3n2)c1O (stereo not drawn) | 55.1% (active)
Cc1ccc2c(COC(=O)c3cnc(C)cn3)cc(=O)oc2c1 | 4.8%
Cc1noc(C)c1COC(=O)CCc1nc2ccccc2s1 | -2.7%
CC(C)CC(=O)Nc1c2c(nn1-c1ccc(F)cc1)CSC2 | -0.6%
CCOc1ccccc1CN(Cc1ccco1)S(=O)(=O)c1ccc(-n2cnnn2)c(OC)c1 | 53.2% (active)
Cc1ccccc1-c1nnc2s/c(=C\c3ccc(N(C)C)cc3)c(=O)n12 | 3.5%
CCN1CCN(Cc2cc(=O)oc3cc(C)cc(C)c23)CC1 | 7.2%
N#C/C(Cn1c[n+](NC(=O)Nc2ccccc2)cn1)=N/O | -6.9%
CCOC(=O)CC(=O)Nc1nnc(CC(C)C)s1 | -10.3%
COc1cccc(C=Nc2cc(C)on2)c1O | 7.3%
O=C(Nc1ccc(N2CCN(C(=O)c3ccco3)CC2)c(Cl)c1)c1cccs1 | -1%
CCc1nnc(NC(=O)OCc2ccccc2)s1 | -11.2%
COc1cc(Br)cc(/C=N/c2ncn[nH]2)c1O | 85.2% (active)
CCCCc1nc(NCCNC(=O)c2ccco2)c(C#N)c2c1CSC(C)(C)C2 | 80.9% (active)
O=C(CSc1nc(-c2ccco2)cc(C(F)(F)F)n1)Nc1cccnc1 | -0.8%
CCCCN(Cc1ccccc1)c1ncnc2nc[nH]c12 | 6.8%
CCOC(=O)c1cccc(NC(=O)CSc2nnc(COc3ccccc3)n2CC)c1 | -20.1%
COCCOC(=O)c1[nH]c2c(c1C)C(=O)CC(c1ccc(F)cc1)C2 (stereo not drawn) | 5.3%
Cc1ccc(O)c(N=CC2=C(O)c3ccccc3C2=O)c1 | 52.6% (active)
CN(C)c1ccc(/C=[N+](\[O-])C2SC(=S)N(C)C2(C)C)cc1 (stereo not drawn) | -16.8%

Structure (SMILES) | cytotoxicity
Cc1[nH]n2c(=O)cc(C(C)C)nc2c1-c1ccccc1 | 28.7%
Cc1n[nH]c(C)c1S(=O)(=O)N1CCN(C(=O)c2ccco2)CC1 | 4%
O=C(Nc1nccs1)C1CCN(S(=O)(=O)c2cccnc2)CC1 | -8.7%
CCOC(=O)c1sc2nc(NC(=O)C3CCCCC3)sc2c1C | 68.2% (active)
CC(=O)NCCSC(=O)c1ccc(F)cc1 | -2.7%
CCOC(=O)C1C2C=CC3(CN(Cc4cccs4)C(=O)C13)O2 (stereo not drawn) | 4.9%
CCN(CC)c1ccc(NC(=O)c2ccco2)c(C)c1 | 10.7%
COc1cc2[nH]c(=O)n(CCCCCC(=O)NCCCN3CCC(C)CC3)c(=O)c2cc1OC | -6.7%
Cc1oc(-c2cccc(Cl)c2)nc1CN1CCC(C(=O)NCC2CCCO2)CC1 (stereo not drawn) | 21.4%
Nc1ccc(-c2nc3ccc(-c4nc5ccccc5o4)cc3[nH]2)cc1 | 66.5% (active)
O=C(CN1C(=O)CCS(=O)(=O)c2ccccc21)Nc1cccc(Cl)c1 | 2.5%
CC(NC(=O)NCC1CCCO1)(C(F)(F)F)C(F)(F)F (stereo not drawn) | -11.1%
O=c1/c(=C\c2cccnc2)sc2nc3ccccc3n12 | -13.6%
COc1ccccc1Nc1nc(-c2cccs2)cs1 | 18.3%
Cc1ccc(C(=O)N2CCCC2)cc1S(=O)(=O)Nc1ccccc1 | -7%
CCOC(=O)Cn1c(CN2CC(C)OC(C)C2)nc2c1c(=O)n(C)c(=O)n2C (stereo not drawn) | -2.5%
Cc1c(C(=O)OC(C)C)[nH]c2c1C(=O)CCC2 | 18%
O=C(CSc1nc(Nc2ccccc2)nc(N2CCOCC2)n1)Nc1ccc2c(c1)OCCO2 | 11.5%
CC1CCN(C(=O)c2ccc(COc3ccccc3Cl)o2)CC1 | -8.5%
COc1ccc(CCNC(=O)CSc2nc(-c3ccco3)cc(C(F)(F)F)n2)cc1OC | -11.5%
C/C=C/COC(=O)c1[nH]c2c(c1C)C(=O)CC(c1ccc(N(C)C)cc1)C2 (stereo not drawn) | 10.6%

Structure (SMILES) | cytotoxicity
Cn1c(NCc2ccco2)nc2c1c(=O)n(Cc1ccc(Cl)c(Cl)c1)c(=O)n2C | 8.9%
COc1cc(C2N(c3ccccc3)CCN2c2ccccc2)ccc1OC(C)=O | -13.9%
CCOC(=O)C1CCN(C(=O)c2ccc(Cl)c(Cl)c2)CC1 | -6.5%
Cc1cc(C2N=C(N)Nc3nc4ccccc4n32)c(C)n1-c1ccccc1Cl (stereo not drawn) | 5.7%
COc1ccc(OC)c(NS(=O)(=O)c2ccc(SC)cc2)c1 | 30.3%
O=C(Nc1ccc(N2CCN(C(=O)c3ccccc3)CC2)c(Cl)c1)c1ccco1 | -11%
COCCCNC(=O)c1c(N)n(/N=C/c2cccnc2)c2nc3ccccc3nc12 | 22.5%
Cc1cc(C)nc(/N=C2\NC(=O)CC(C(=O)O)N2c2ccc(Oc3ccccc3)cc2)n1 (stereo not drawn) | 3.8%
CCCc1cc(C(=O)Cc2ccc(F)cc2)c(O)cc1O | 80.9% (active)
C=CCn1c(SCC(=O)Nc2ccc(C(=O)OCC)cc2)nnc1-c1cccs1 | -6.9%
CCOC(=O)CSc1nc2ccsc2c(=O)n1C1CCN(C(=O)OCC)CC1 | 8%
O=C(Nc1ccc(N2CCN(C(=O)c3ccco3)CC2)c(Cl)c1)c1c(F)c(F)c(F)c(F)c1F | 103% (active)
COc1ccc(C2=Nn3c(nnc3-c3ccccc3)SC2)cc1OC | 0.4%
Clc1ccc(-c2ccc(-c3nn4c(-c5ccco5)nnc4s3)o2)cc1 | -10%
CCCCN(CCCC)S(=O)(=O)c1ccc(C(=O)Nc2nnc(CSC)o2)cc1 | 70.1% (active)
Cn1nnnc1Sc1nc(-c2cccnc2)nc2ccccc12 | 109% (active)
CC1=Nn2c(nnc2C2CCCCC2)SC1 | -19%
CC(C)(C)c1cc(NC(=O)c2cccnc2)no1 | -7.8%
CCCCn1c(SCc2c(C)noc2C)nc2cc(S(N)(=O)=O)ccc21 | 39.5%
COCCNC(=O)c1ccc(NS(C)(=O)=O)cc1 | -8%
CSc1nnc(Cn2c(=O)sc3ccccc32)n1-c1ccccc1 | 13%

— PubChem BioAssay AID431 (Sanford-Burnham Center for Chemical Genomics, 2006)
